Records with an inconclusive call do not appear. The source made the active and inactive calls. Unless noted, calls come from the whole dose curve; as a rule, active = well fitted curve in the direction sought with a large enough effect in the repeat runs; inconclusive = weak or mixed curves; inactive = no such curve, though single readings can be large; an effect the other way counts as inactive or inconclusive.
Experiments:
[1] = qHTS assay to identify small molecule antagonists of the estrogen receptor beta (ER-beta) signaling pathway - cell viability counter screen (AID 1259382);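 note: HEK293T cells carrying ER-beta-UAS-bla reporter stimulated with estradiol; series mostly up to about 92 µM; nearly all actives have a fitted effect of over 55% in size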
In short: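 ER-beta-UAS-bla HEK293T cells (2,000/well, 2% charcoal-stripped FBS) were pre-incubated 6 hr at 37C, then given compound plus 1nM final 17-beta-estradiol for 16 hr. Viability was read in the same wells by CellTiter-Glo luminescence after 30 min at room temperature.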

[2] = target: Estrogen receptor (Homo sapiens) (UniProt P03372); test: qHTS assay to identify small molecule agonists of the estrogen receptor alpha (ER-alpha) signaling pathway in the presence of an antagonist (AID 1259383; calls by dose curve; note: top concentration of the series differs between compounds; nearly all actives have a fitted effect of over 15% in size)
Estrogen receptor (Homo sapiens), sequence (P03372 whole entry, looked up): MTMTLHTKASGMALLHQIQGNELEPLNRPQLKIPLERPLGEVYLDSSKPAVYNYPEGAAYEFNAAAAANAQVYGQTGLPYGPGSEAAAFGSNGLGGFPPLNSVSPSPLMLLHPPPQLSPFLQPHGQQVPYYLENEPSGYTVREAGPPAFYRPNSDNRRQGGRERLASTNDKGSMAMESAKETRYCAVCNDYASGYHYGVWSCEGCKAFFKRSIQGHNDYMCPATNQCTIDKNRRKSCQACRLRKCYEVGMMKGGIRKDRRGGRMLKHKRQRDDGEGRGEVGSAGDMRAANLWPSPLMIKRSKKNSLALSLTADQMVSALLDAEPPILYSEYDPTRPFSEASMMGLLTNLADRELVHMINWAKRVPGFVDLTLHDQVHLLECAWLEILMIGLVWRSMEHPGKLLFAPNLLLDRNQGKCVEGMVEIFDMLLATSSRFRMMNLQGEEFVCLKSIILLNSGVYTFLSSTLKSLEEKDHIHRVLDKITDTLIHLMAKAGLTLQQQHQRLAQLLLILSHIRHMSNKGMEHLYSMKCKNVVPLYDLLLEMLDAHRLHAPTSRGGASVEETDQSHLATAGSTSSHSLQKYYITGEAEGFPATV
In short: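 VM7Luc4E2 cells (endogenous full-length ER-alpha, 4×ERE-luciferase) were precultured 5 days in phenol red-free medium with 10% charcoal-stripped FBS, given 10.0nM ICI-182,780 (final), then treated with compounds at 15 concentrations for 22hr at 37C; luminescence read with ONE-Glo.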

[3] = qHTS assay to identify small molecule agonists or antagonists of the thyroid stimulating hormone receptor (TSHR) signaling pathway - wild type cell line counter screen (AID 1259384; calls by dose curve)
In short: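 Counter screen in untransfected Hek293: compounds (15-point titration, triplicate) plus phosphodiesterase inhibitor Ro20-1724 added after 18 h plating; 30 min RT. Intracellular cAMP via competitive d2/cryptate immunoassay, 1 h incubation.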

[4] = qHTS assay to identify small molecule agonists of the estrogen receptor alpha (ER-alpha) signaling pathway in the presence of an antagonist - cell viability counter screen (AID 1259386);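 note: series mostly up to about 92 µM; cells exposed to compounds for 22 h at 37 °C before the viability read; nearly all actives have a fitted effect of over 30% in size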
In short: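 VM7Luc4E2 cells (endogenous full-length ER-alpha, 4×ERE-luciferase) were held 5 days in phenol red-free medium with 10% charcoal-stripped FBS, plated, then given 10.0nM ICI-182,780 and compounds at 15 concentrations for 22hr at 37C; viability read by CellTiter-Fluor fluorescence.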

[5] = target: Progesterone receptor (Homo sapiens) (UniProt P06401); test: qHTS assay to identify small molecule agonists of the progesterone receptor (PR) signaling pathway (AID 1346784; calls by dose curve; note: nearly all actives have a fitted effect of over 30% in size)
Progesterone receptor (Homo sapiens), sequence (P06401 whole entry, looked up): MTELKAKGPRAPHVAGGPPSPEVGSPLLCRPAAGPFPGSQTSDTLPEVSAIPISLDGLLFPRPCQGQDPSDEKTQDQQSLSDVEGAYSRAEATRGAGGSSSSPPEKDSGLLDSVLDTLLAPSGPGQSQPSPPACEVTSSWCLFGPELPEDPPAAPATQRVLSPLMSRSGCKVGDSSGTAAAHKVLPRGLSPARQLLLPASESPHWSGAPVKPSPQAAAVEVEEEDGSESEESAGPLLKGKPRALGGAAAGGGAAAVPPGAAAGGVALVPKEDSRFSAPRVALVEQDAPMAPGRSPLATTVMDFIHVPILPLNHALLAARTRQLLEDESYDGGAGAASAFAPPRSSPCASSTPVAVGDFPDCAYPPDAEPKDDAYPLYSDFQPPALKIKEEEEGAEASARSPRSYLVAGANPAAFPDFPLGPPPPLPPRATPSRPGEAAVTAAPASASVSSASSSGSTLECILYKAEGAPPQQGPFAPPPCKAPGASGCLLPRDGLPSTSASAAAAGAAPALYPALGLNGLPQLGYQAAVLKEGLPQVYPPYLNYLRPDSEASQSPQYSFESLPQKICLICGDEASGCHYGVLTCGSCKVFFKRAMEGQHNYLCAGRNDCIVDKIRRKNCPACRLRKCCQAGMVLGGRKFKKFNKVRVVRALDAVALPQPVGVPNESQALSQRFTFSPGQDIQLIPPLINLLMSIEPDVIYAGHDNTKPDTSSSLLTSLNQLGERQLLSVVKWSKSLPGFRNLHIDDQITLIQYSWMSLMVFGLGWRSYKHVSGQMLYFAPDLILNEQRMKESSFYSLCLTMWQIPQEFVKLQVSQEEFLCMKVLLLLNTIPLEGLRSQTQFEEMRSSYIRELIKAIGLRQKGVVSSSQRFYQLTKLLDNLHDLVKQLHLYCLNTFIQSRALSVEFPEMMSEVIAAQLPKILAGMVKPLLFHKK
In short: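 Agonist qHTS: compounds pinned onto 3,000 PR-UAS-bla HEK 293T cells per well in charcoal-stripped serum medium, 16hr at 37C, then beta-lactamase activity measured by LiveBLAzer FRET fluorescence after 2 hours at room temperature.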

[6] = target: Progesterone receptor (Homo sapiens) (UniProt P06401); test: qHTS assay to identify small molecule antagonists of the progesterone receptor (PR) signaling pathway (AID 1346795; active = well fitted inhibition curve with a large enough effect in the signal ratio in the repeat runs, not every such curve was filed as active; the % refers to the signal ratio)
In short: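 Antagonist mode with agonist R5020 at 1 nM final and 16 hr incubation at 37C. Reporter was beta-lactamase driven by UAS in HEK293T (PR-UAS-bla), 2% charcoal-stripped serum; signal from LiveBLAzer FRET substrate, 2 hr at room temperature.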

[7] = qHTS assay to identify small molecule antagonists of the progesterone receptor (PR) signaling pathway - cell viability counter screen (AID 1346798); note: series mostly up to about 92 µM; nearly all actives have a fitted effect of over 50% in size
In short: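 Cytotoxicity read as CellTiter-Glo luminescence (30 min, room temperature) in the same wells as the beta-lactamase readout. HEK293T PR-UAS-bla cells in charcoal-stripped 2% FBS received compound and R5020, then 16 h at 37C, 5% CO2.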

[8] = qHTS assay to identify small molecule agonists of the progesterone receptor (PR) signaling pathway - cell viability counter screen (AID 1346799; calls by dose curve; note: nearly all actives have a fitted effect of over 45% in size)
In short: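 Cytotoxicity measured by CellTiter-Glo luminescence (30 min, RT) in the same wells as the PR beta-lactamase agonist read. Those HEK293T cells had 16 h compound treatment at 37 C in 2% charcoal-stripped FBS medium.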

[9] = qHTS assay to identify small molecule antagonists of the TGF-beta/Smad signaling pathway - cell viability counter screen (AID 1346824); note: nearly all actives have a fitted effect of over 50% in size
In short: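 Cytotoxicity counter-screen run in the same wells as the beta-lactamase Smad reporter read: CellTiter-Glo luminescence after 30 min at room temperature. HEK 293T SBE-bla cells had 5 hr compound exposure at 37 C with TGF-beta1 (0.25 ng/mL stock).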

[10] = target: Thyrotropin receptor (Homo sapiens) (UniProt P16473); test: qHTS assay to identify small molecule antagonists of the thyroid stimulating hormone receptor (TSHR) signaling pathway (AID 1259385; calls by dose curve; note: nearly all actives have a fitted effect of over 20% in size)
Thyrotropin receptor (Homo sapiens), sequence (P16473 whole entry, looked up): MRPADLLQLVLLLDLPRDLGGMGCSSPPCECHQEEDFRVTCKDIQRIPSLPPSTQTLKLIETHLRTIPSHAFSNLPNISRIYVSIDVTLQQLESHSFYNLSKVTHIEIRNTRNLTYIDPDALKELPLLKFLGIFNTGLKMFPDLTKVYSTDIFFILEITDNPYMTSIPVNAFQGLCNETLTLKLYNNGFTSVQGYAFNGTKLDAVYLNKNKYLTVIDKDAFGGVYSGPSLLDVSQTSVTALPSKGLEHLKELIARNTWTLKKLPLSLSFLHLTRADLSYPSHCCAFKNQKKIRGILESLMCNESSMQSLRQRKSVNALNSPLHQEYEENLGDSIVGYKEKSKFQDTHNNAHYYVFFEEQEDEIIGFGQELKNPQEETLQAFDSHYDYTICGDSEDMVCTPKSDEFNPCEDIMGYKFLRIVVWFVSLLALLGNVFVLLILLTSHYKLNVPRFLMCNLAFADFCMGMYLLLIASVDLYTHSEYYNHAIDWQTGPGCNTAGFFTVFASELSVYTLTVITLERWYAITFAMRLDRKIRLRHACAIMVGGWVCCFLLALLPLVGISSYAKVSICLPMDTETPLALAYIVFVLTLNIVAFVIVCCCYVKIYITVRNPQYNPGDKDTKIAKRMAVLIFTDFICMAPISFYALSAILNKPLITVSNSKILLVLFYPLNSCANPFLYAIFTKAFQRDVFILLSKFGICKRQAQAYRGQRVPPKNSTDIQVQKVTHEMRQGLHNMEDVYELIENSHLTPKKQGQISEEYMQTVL
In short: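 Antagonist mode: compound-treated TSHR-expressing HEK293 cells were stimulated with 1.5 ng/mL TSH (final) in presence of Ro20-1724 for 30 min at RT. HTRF cAMP detection after 1 h; each compound tested at 15 concentrations, triplicate.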
% is set by controls: 0 for no effect and ±100 for the full control effect.

CC[C@@]1(c2ccccc2)NC(=O)N(C)C1=O
inactive: outcome [1] | Potency [2] | outcome [3] | outcome [4] | Potency [5] | Potency [6] | outcome [7] | Potency [8] | outcome [9]

NNC(=O)CCCCC(=O)NN
inactive: outcome [1] | Potency [2] | outcome [4] | Potency [5] | Potency [6] | outcome [7] | Potency [8] | outcome [9]

Cc1cccc(N)n1
inactive: outcome [1] | Potency [2] | outcome [10] | outcome [4] | Potency [5] | Potency [6] | outcome [7] | Potency [8] | outcome [9]

CN(C)c1cc(NC(=O)CNC(C)(C)C)c(O)c2c1C[C@H]1C[C@H]3[C@H](N(C)C)C(=O)C(C(N)=O)=C(O)[C@@]3(O)C(=O)C1=C2O
inactive: outcome [1] | Potency [2] | outcome [4] | Potency [5] | Potency [6] | outcome [7] | Potency [8] | outcome [9]

BrCCOc1ccccc1
inactive: outcome [1] | Potency [2] | outcome [4] | Potency [5] | Potency [6] | outcome [7] | Potency [8] | outcome [9]

Cc1cc(C)c(C)c(C)c1
inactive: outcome [1] | Potency [2] | outcome [4] | Potency [5] | Potency [6] | outcome [7] | Potency [8] | outcome [9]

CCCCCCCCCCCCCCCC(=O)OC
inactive: activity change, negative = cytotoxicity [1] 0.248% [at 19 µM] | activation [2] -2.08% [at 19 µM] | activity change, negative = inhibition [10] 1.93% [at 19 µM] | activity change, negative = cytotoxicity [4] -0.526% [at 19 µM] | activation [5] -3.12% [at 19 µM] | activity change, negative = inhibition [6] 0.526% [at 18.9 µM] | activity change, negative = cytotoxicity [7] 20% [at 18.9 µM] | viability change, negative = cytotoxic [9] 1.68% [at 15.8 µM]

Cc1ccc2cccnc2c1
inactive: outcome [1] | Potency [2] | outcome [4] | Potency [5] | Potency [6] | outcome [7] | Potency [8]

COc1ccccc1N1CCN(CC(O)COc2cc(OC)c(OC)c(OC)c2)CC1 (centres undefined)
inactive: outcome [1] | Potency [2] | outcome [10] | outcome [4] | Potency [5] | Potency [6] | outcome [7] | outcome [9]

C[C@]12C=CC(=O)C=C1[C@@H](F)C[C@@H]1[C@@H]2[C@@H](O)C[C@@]2(C)[C@H]1CC[C@]2(O)C(=O)CO
inactive: outcome [1] | Potency [2] | outcome [10] | outcome [4] | outcome [7] | Potency [8] | outcome [9]

O=C(O)COc1ccc2ccccc2c1
inactive: outcome [1] | Potency [2] | outcome [4] | Potency [5] | Potency [6] | outcome [7] | Potency [8] | outcome [9]

CC1=C(O)C(=O)CO1
inactive: outcome [1] | Potency [2] | outcome [4] | Potency [5] | Potency [6] | outcome [7] | Potency [8] | outcome [9]

O=S(=O)(O)CC(O)CCl (centres undefined)
inactive: outcome [1] | Potency [2] | outcome [4] | Potency [5] | Potency [6] | outcome [7] | Potency [8] | outcome [9]

CC(=O)SCC(CC(=O)c1ccc(C)cc1)C(=O)O (centres undefined)
inactive: outcome [1] | Potency [2] | outcome [4] | Potency [5] | Potency [6] | outcome [7] | Potency [8] | outcome [9]

CCCCCCCC(=O)N(C)C
inactive: outcome [1] | Potency [2] | outcome [4] | Potency [5] | Potency [6] | outcome [7] | Potency [8] | outcome [9]

C=CCCCCCCCCOC(C)=O
inactive: outcome [1] | Potency [2] | outcome [4] | Potency [5] | Potency [6] | outcome [7] | Potency [8] | outcome [9]

COc1cc(OC)cc(OC)c1
inactive: outcome [1] | Potency [2] | outcome [4] | Potency [5] | Potency [6] | outcome [7] | Potency [8] | outcome [9]

CCCCCCC(O)CO (centres undefined)
inactive: outcome [1] | Potency [2] | outcome [4] | Potency [5] | Potency [6] | outcome [7] | Potency [8] | outcome [9]

C[C@@H](CN1CC(=O)NC(=O)C1)N1CC(=O)NC(=O)C1
inactive: outcome [1] | Potency [2] | outcome [4] | Potency [5] | Potency [6] | outcome [7] | Potency [8] | outcome [9]

O=C1CCCc2c(O)cccc21
inactive: outcome [1] | Potency [2] | outcome [4] | Potency [5] | Potency [6] | outcome [7] | Potency [8] | outcome [9]

CN(C)c1ccncc1
inactive: outcome [1] | Potency [2] | outcome [10] | outcome [4] | Potency [5] | Potency [6] | outcome [7] | Potency [8] | outcome [9]

N#CC1(N)CCCCC1
inactive: outcome [1] | Potency [2] | outcome [10] | outcome [4] | Potency [5] | Potency [6] | outcome [7] | Potency [8] | outcome [9]

CCCC(=O)C(CC)Sc1ccoc1C (centres undefined)
inactive: outcome [1] | Potency [2] | outcome [4] | Potency [5] | Potency [6] | outcome [7] | Potency [8] | outcome [9]

CN1C(CCl)Nc2cc(Cl)c(S(N)(=O)=O)cc2S1(=O)=O (centres undefined)
inactive: outcome [1] | Potency [2] | outcome [4] | Potency [5] | Potency [6] | outcome [7] | Potency [8] | outcome [9]

Cc1cc(C)c(N)c(Cl)c1
inactive: outcome [1] | Potency [2] | outcome [10] | outcome [4] | Potency [5] | Potency [6] | outcome [7] | Potency [8] | outcome [9]

CCOC(=O)[C@H](CCc1ccccc1)N[C@H]1CS[C@H](c2cccs2)CN(CC(=O)O)C1=O
inactive: outcome [1] | Potency [2] | outcome [10] | outcome [4] | Potency [8]

CCCCCCCCCCCBr
inactive: outcome [1] | Potency [2] | outcome [4] | Potency [5] | Potency [6] | outcome [7] | Potency [8] | outcome [9]

NS(=O)(=O)c1cc2c(cc1C(F)(F)F)NCNS2(=O)=O
inactive: outcome [1] | Potency [2] | outcome [4] | Potency [5] | Potency [6] | outcome [7] | Potency [8] | outcome [9]

Reference: PubChem BioAssay (Tox21)
